Compound activity deposited in PubChem by National Center for Advancing Translational Sciences (NCATS).
ATXN2 expr inh – inhibitors of ATXN2 expression | HEK-293 ATXN2-luciferase reporter, luminescence, 24 h | Potency, µM (top dose mostly 57 µM), usual class: inhibitors | 360,000 tested, 0.72% active; also: nearly all actives have a fitted effect of over 55% in size
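ATXN2-luciferase reporter cells (luciferase flanked by upstream and downstream ATXN2 gene portions) were treated 24 h at 37 °C with compounds at up to 57 uM. SteadyGlo luminescence gave expression; GF-AFC fluorescence gave viability.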
ATXN viability – viability counter-screen for ATXN expression inhibitors. S2 cells (HEK-293 line with an ATXN2-luciferase reporter) viability, CellTiter-Fluor protease fluorescence, 24 h. Potency, µM (titrated, usually from 56.7 µM), most hits filed as cytotoxic. 400,000 tested, 0.49% active; also: nearly all actives have a fitted effect of over 40% in size
DT40 TDP1 CPT – DT40-hTDP1 cell growth loss with CPT. chicken DT40 Tdp1-/-;hTDP1 cells + 20 nM CPT, ATP luminescence, 48 h. Potency, µM (titrated, usually from 46.2 µM), actives largely listed as inhibitors. 420,000 tested, 12% active. AID 686979; also: nearly all actives have a fitted effect of over 55% in size
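Cell growth measured by CellTiter-Glo luminescence after a minimum 48 h, 37 C compound exposure with 20 nM CPT in Tdp1-knockout DT40 cells stably expressing hTDP1, seeded 400/well; qHTS titration format.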
HepG2 viability – HepG2 cytotoxicity, counter-screen for TGF-b inhibitors | HepG2 CAGA-GFP viability, ATP luminescence, 18 h | Potency, µM (highest dose often 46.1 µM), most hits filed as cytotoxic | 410,000 tested, 0.76% active
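CellTiter-Glo luminescence gave cytotoxicity after 18 hours at 37 degrees C. The cells were HepG2 CAGA-GFP in 1% FBS DMEM, stimulated with 500 pg/mL TGF-beta after compound addition. %Activity was normalised to no-cell wells (complete cell-killing) and DMSO (no toxicity), and curves were fitted and classified.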
TGFb SMAD3 inh – blocks TGF-b signaling | 410,000 tested, 1.2% active | HepG2 CAGA-GFP TGF-b/SMAD3 reporter, GFP fluorescence, 18 h; TGF-beta stimulated, 500 pg/mL final | Potency, µM (top dose mostly 46.1 µM), most hits filed as inhibitors | AID 588855; also: nearly all actives have a fitted effect of over 65% in size
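Cell-based qHTS in HEPG2 carrying a CAGA-GFP Smad reporter; compounds added before 500 pg/mL final TGF-beta, 18 h incubation at 37 degrees C, GFP fluorescence quantified per cell by imaging cytometry.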
TDP1 cell noCPT – qHTS for Inhibitors of human tyrosyl-DNA phosphodiesterase 1 (TDP1): qHTS in cells in absence of CPT. Potency, µM (series often up to 46.2 µM), usual class: inhibitors. 420,000 tested, 15% active. DT40 Tdp1-/- hTDP1 cells, no CPT, ATP luminescence, 48 h; also: nearly all actives have a fitted effect of over 55% in size
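No-CPT arm: Tdp1-/-;hTDP1 DT40 cells (400/well) plus compounds, incubated ≥48 hr at 37 °C. Readout CellTiter-Glo luminescence.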
Of the large screens only hits and unclear results are named; the others gave an inactive call. A selection: hits, their analogues and other compounds. The true share with any hit is near 17%. Calls follow the shape of the dose curve; as a rule, active = well fitted curve in the direction sought with a large enough effect; inconclusive = small, poorly fitted or top-dose-only effect, or another doubt; inactive = no such curve, though single readings can be large; an effect the other way counts as inactive or inconclusive.

CCOc1ccc(OCC)c(NC(=O)C2CCCN(c3nc(C)cc(C)n3)C2)c1 (stereo not given)	DT40 TDP1 CPT 23µM, TDP1 cell noCPT 21µM
CN(C(=O)CN1C(=O)C2C3CC(C(Br)C3Br)C2C1=O)C1CCCCC1 (stereo not given)	none
Cc1cc(NC(=O)c2ccc3c(c2)OCCO3)ccc1NC(=O)c1cc2ccccc2o1	ATXN2 expr inh inconclusive, DT40 TDP1 CPT 5.8µM, TGFb SMAD3 inh inconclusive, TDP1 cell noCPT 4.6µM
C(=Nc1ccc2ccccc2n1)c1cccnc1	DT40 TDP1 CPT inconclusive (no result: ATXN2 expr inh, ATXN viability)
CC(C)Oc1ccc(CNC(=O)c2cccc(NC(=O)c3nsc4ccccc34)c2)cc1	ATXN viability inconclusive, DT40 TDP1 CPT 4.6µM, TGFb SMAD3 inh inconclusive, TDP1 cell noCPT 9.2µM
CCCCCC(O)(c1ccccc1)C(CN1CCOCC1)c1ccccc1 (stereo not given)	DT40 TDP1 CPT inconclusive, TGFb SMAD3 inh inconclusive, TDP1 cell noCPT inconclusive
CCN(CC)CCCNC(=O)c1ccc2c(c1)sc1nc(-c3ccc(C)cc3)cn12	DT40 TDP1 CPT 2.3µM, HepG2 viability 6.3µM, TDP1 cell noCPT 2.3µM (no result: ATXN2 expr inh, ATXN viability)
O=CN1CCCN(C(=O)c2cc(NC(=O)c3ccccc3)cc3ncn(C4CCCC4)c23)CC1	none (no result: ATXN2 expr inh, HepG2 viability, TGFb SMAD3 inh)
COCC(C)n1c(SCC(=O)Nc2nccs2)nc2ccccc2c1=O (stereo not given)	none (no result: ATXN2 expr inh)
CCOc1ccc(OCC)c(NC(=O)C2CCN(S(=O)(=O)c3c(C)[nH]c(=O)[nH]c3=O)CC2)c1	DT40 TDP1 CPT 18µM, TDP1 cell noCPT inconclusive
CC(=O)c1ccc(NC(=O)CCc2c(C)nc3c(c(C)nn3-c3ccc(C)cc3)c2C)cc1	DT40 TDP1 CPT inconclusive, TDP1 cell noCPT 7.3µM (no result: ATXN2 expr inh, ATXN viability, TGFb SMAD3 inh)
O=C(Nc1ccc(S(=O)(=O)C(F)F)cc1)c1cccc(S(=O)(=O)N2CCOCC2)c1	DT40 TDP1 CPT inconclusive, TDP1 cell noCPT 15µM
CCN1C(=O)C(Cc2nc3ccccc3c(=O)n2C)c2cc(C)ccc21 (stereo not given)	ATXN viability inconclusive, DT40 TDP1 CPT inconclusive, TDP1 cell noCPT 25.9µM
CC(Oc1cccc(Cl)c1)C(=O)Nc1ccc(S(=O)(=O)N(C)C2CCN(C)CC2)cc1 (stereo not given)	DT40 TDP1 CPT inconclusive, TDP1 cell noCPT inconclusive
Cc1ccc(NC(=S)NC(=O)c2cncc(Br)c2)cc1Cl	DT40 TDP1 CPT inconclusive, TDP1 cell noCPT inconclusive
Cn1c(C(=O)N2CCCC(C(=O)O)C2)cc2sccc21 (stereo not given)	none
N#Cc1ccc(Oc2nc(Nc3ccc(F)cc3)nc(N3CCCC3)n2)cc1	DT40 TDP1 CPT inconclusive, TDP1 cell noCPT inconclusive
Cc1nc(CNC(=O)CC2C(=O)NCCN2Cc2cccc(Oc3ccccc3)c2)cs1 (stereo not given)	DT40 TDP1 CPT inconclusive, TDP1 cell noCPT inconclusive (no result: ATXN2 expr inh)
O=C1Cc2cc([N+](=O)[O-])ccc2N1c1c(Cl)cccc1Cl	none
COc1ccc(NC(=O)C(=O)NCC2CCCN2S(=O)(=O)c2cc(C)ccc2C)cc1 (stereo not given)	ATXN viability inconclusive, DT40 TDP1 CPT 4.1µM, TDP1 cell noCPT 2.6µM
COc1ccc(S(=O)(=O)N(C)c2ccc(C(=O)NC3CC3)cc2)cc1	none
C1CCCCCC(NCCN2CCNCC2)CCCCC1	ATXN2 expr inh inconclusive, ATXN viability inconclusive, DT40 TDP1 CPT 3.66µM, TGFb SMAD3 inh inconclusive, TDP1 cell noCPT 2.59µM
O=C(Nc1nccs1)c1c(O)c2c([nH]c1=O)CCCC2	none
O=C(O)CC(CC(=O)O)c1ccc2c(c1)OCO2	none (no result: ATXN2 expr inh, ATXN viability)
CCOC(=O)C1(CC)Oc2ccccc2C(c2ccc(OC)cc2)=C1C(=O)OC (stereo not given)	DT40 TDP1 CPT inconclusive, TGFb SMAD3 inh inconclusive, TDP1 cell noCPT 18µM
